In PubChem BioAssay (NCI):
This is part of a sample that, as a whole, favours compounds with a hit. Of some 79,000 tested, about 15% had one in any assay. The source made the active and inactive calls. Rule as the data show it: active = growth inhibition above about 70%; inactive = the rest.

Columns and labels:
[1] = NCI Yeast Anticancer Drug Screen. Data for the rad50 strain (AID 155);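 also: 0% = growth of vehicle-only cultures of the same strain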; conditions: S. cerevisiae rad50 strain growth inhibition; at 50.0 µM; hits give high values
How it was run: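 Readout: growth inhibition relative to vehicle-treated cultures. Compound exposure was carried out in a genetically defined yeast strain deficient in DNA damage repair.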

[2] = NCI Yeast Anticancer Drug Screen. Data for the mec2-1 strain (AID 157); conditions: S. cerevisiae mec2-1 strain, at 50.0 µM, hits give high values
How it was run: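 Mutant yeast (mec2-1) grown with compound; growth inhibition relative to vehicle control reported.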

[3] = NCI Yeast Anticancer Drug Screen. Data for the sgs1 mgt1 strain (AID 161);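 also: 0% = growth of cultures given vehicle only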; conditions: S. cerevisiae sgs1 mgt1 strain, at 50.0 µM, hits give high values
How it was run: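 Percent growth inhibition was derived by comparing compound-exposed mutant yeast with vehicle-exposed cultures. The strain carries alterations in DNA damage repair.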

[4] = NCI Yeast Anticancer Drug Screen. Data for the cln2 rad14 strain (AID 165);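 also: 0% = growth equal to vehicle treated cultures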; conditions: S. cerevisiae cln2 rad14 strain, at 50.0 µM, hits give high values
How it was run: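 Readout is yeast growth inhibition versus vehicle-treated controls, using a strain with cln2 and rad14 alterations exposed to compound.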

[5] = NCI Yeast Anticancer Drug Screen. Data for the bub3 strain (AID 167); conditions: S. cerevisiae bub3 mutant strain, at 50.0 µM, hits give high values
How it was run: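 Readout: yeast growth inhibition, expressed relative to vehicle-only wells. The test organism is a mutant strain from a panel with lesions in DNA repair or checkpoint genes.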

[6] = NCI Yeast Anticancer Drug Screen. Data for the mlh1 rad18 strain (AID 175); conditions: S. cerevisiae mlh1 rad18 strain growth inhibition; at 50.0 µM; hits give high values
How it was run: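 Genetically defined yeast (DNA repair-deficient) exposed to compounds; growth inhibition determined relative to vehicle.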

Measured: growth inhibition

Cc1cc(C(=O)O)cc(C)c1N(C)Cc1cnc2nc(N)nc(N)c2n1
inactive: [1] 5.6% | [2] -11.8% | [3] 0.25% | [4] 20.7% | [5] 17.4% | [6] -5%

O=C(Cl)c1ccc(Cc2ccc([N+](=O)[O-])cc2)cc1
inactive: [1] 14.8% | [2] 8.4% | [3] 11.4% | [4] -21.9% | [5] -17.1% | [6] 12.4%

O=C(O)c1cccc(=O)o1
inactive: [1] -3.35% | [2] -16.3% | [3] -11.3% | [4] 3.35% | [5] 7.1% | [6] -1.65%

CC(=O)Oc1ccc(C2OC(=O)c3ccccc3N2C(C)=O)cc1 (stereo unspecified)
inactive: [1] 4.05% | [2] 27.6% | [3] 12.7% | [4] -6.3% | [5] 34.6% | [6] 26.9%

CC(C)n1nnnc1-c1ccccc1
inactive: [1] -6.45% | [2] -8.5% | [3] 2% | [4] -15.9% | [5] -3.1% | [6] 1.15%

COC(=O)CN(C(=O)c1ccc(OC(C)=O)cc1)c1ccccc1
inactive: [1] 4.25% | [2] 23.3% | [3] -6.7% | [4] 9.1% | [5] 3.45% | [6] -28.1%

CN(C)C(SCc1c(Cl)c(Cl)c(Cl)c(Cl)c1Cl)=[N+](C)C
inactive: [1] 19.4% | [2] 6.3% | [3] 15.4% | [4] 11.8% | [5] 7.15% | [6] 28.6%

CC(=O)Nc1ccc(C2SCc3nc4ccccc4n32)cc1 (stereo unspecified)
inactive: [1] -21.5% | [2] -11.1% | [3] -32.5% | [4] -34.2% | [5] -24.9% | [6] -48.8%

N#CC1CCN(Cc2ccccc2)C(C#N)C1 (stereo unspecified)
inactive: [1] -9.05% | [2] -2.65% | [3] -16.8% | [4] -4.8% | [5] -14.2% | [6] 3.25%

CN(C)c1ccc(C=C2C(=O)CC(C)(C)CC2=O)cc1
inactive: [1] 12.5% | [2] 10.2% | [3] 23.1% | [4] 16.1% | [5] 5.85% | [6] -8.4%

O=C(O)C(F)(F)C(F)(F)C(F)(F)C(F)(F)C(=O)O
inactive: [1] -1.85% | [2] -2.95% | [3] -37.8% | [4] -28.3% | [5] -45.8% | [6] -22.8%

CSc1nc(NC2OC(COC(C)=O)C(OC(C)=O)C(OC(C)=O)C2OC(C)=O)c(N=C(C)C(C)=O)c(=O)n1C (stereo unspecified)
inactive: [1] 16.2% | [2] -7.75% | [3] -14.2% | [4] 9.7% | [5] 1.2% | [6] 6.95%

CCC(=O)c1cccc(-c2ccccc2)c1CC
inactive: [1] 17.9% | [2] -7% | [3] 15.9% | [4] 4.05% | [5] -22.6% | [6] 12.9%

O=C1O/C(=C(\Br)c2ccc([N+](=O)[O-])cc2)c2ccccc21
inactive: [1] 30.4% | [2] -27.4% | [3] 19.4% | [4] 0.85% | [5] -5.9% | [6] 1.05%

CCC(=O)c1c(O)c2ccccc2oc1=O
inactive: [1] -21.1% | [2] 9.45% | [3] -5.2% | [4] -4.1% | [5] 11.8% | [6] 8.1%

O=c1cc(-c2ccccc2)[nH]c2[nH]n(-c3ccccc3)c(=O)c12
inactive: [1] 8.55% | [2] 14.2% | [3] 24.8% | [4] -10.2% | [5] -9.55% | [6] 16.4%

O=C1C(=O)C(c2ccccc2)(c2ccccc2)C(=O)N1c1ccccc1
inactive: [1] 29.6% | [2] 13.2% | [3] 0.9% | [4] 49.6% | [5] 16.4% | [6] -6.7%

COc1ccc2c(c1)c(=O)c1ccccc1n2/C=C/C(=O)O
inactive: [1] -6% | [2] -14.8% | [3] -8.9% | [4] 3.75% | [5] -3.05% | [6] 2.25%

Nc1nc(NC(=O)C2=NS(=O)(=O)c3cc(S(N)(=O)=O)c(Cl)cc3N2)n[nH]1
inactive: [1] -8.9% | [2] -26.2% | [3] -3.85% | [4] 9.7% | [5] 0.7% | [6] -2.3%

CCC1CC/C(=N\Nc2ccc([N+](=O)[O-])cc2[N+](=O)[O-])c2ccc3c(C)ccc(C)c3c21 (stereo unspecified)
inactive: [1] -1% | [2] 7.25% | [3] -8.7% | [4] -14.2% | [5] -2.5% | [6] 6.8%

CN1CCC2c3c([nH]c4ccccc34)C(C)(C)OC2C1 (stereo unspecified)
inactive: [1] -11.9% | [2] -35.9% | [3] -33.6% | [4] 9.2% | [5] -24.6% | [6] 6.65%

O=C(O)C1C2C=CC(O2)C1C(=O)Nn1cccc1 (stereo unspecified)
inactive: [1] 6.5% | [2] -7.5% | [3] -17.6% | [4] -12.8% | [5] -16.6% | [6] -6.75%

O=C(O)c1cccc(F)n1
inactive: [1] -0.45% | [2] 2.05% | [3] -1.8% | [4] 3.1% | [5] -0.65% | [6] -1.85%

Cc1ccc2cc(N(C)C)ccc2[n+]1C
inactive: [1] 29.9% | [2] 24.1% | [3] 39.9% | [4] 34.4% | [5] 22.2% | [6] 30.8%

O=C(Cn1c2c(c3ccccc31)CCCC2)N1CCCCC1
inactive: [1] -40.5% | [2] -74% | [3] -31.2% | [4] -22.2% | [5] -8.6% | [6] -26.2%

C/C(=N\NC(=O)c1cc(C)nc2ccc(Br)cc12)c1ccccc1O
inactive: [2] 63% | [4] 48.3% | [5] 7.3%
active: [1] 71.1% | [3] 79.8% | [6] 72.5%

Cn1c(=O)c2[nH]c(CSc3ccccc3)nc2n(C)c1=O
inactive: [1] 9% | [2] -5.15% | [3] 6.2% | [4] -2.1% | [5] 21.8% | [6] -14.8%

C1CCC2(CC1)CCCN2
inactive: [1] 7.15% | [2] 3.35% | [3] 1.4% | [4] -3.5% | [5] -1.75% | [6] 6.35%

Cc1cnc(NCCCCCCNc2ncc(C)c(-c3ccccc3O)n2)nc1-c1ccccc1O
inactive: [1] 13.1% | [2] -4.55% | [3] -26.5% | [4] 4% | [5] 0.35% | [6] 4.5%

Cn1c2c(F)cccc2c(=O)c2c(O)cc3c(c21)C=CC(C)(C)O3
inactive: [1] -24.6% | [2] -22.2% | [3] -27.4% | [4] -17.9% | [5] -18.6% | [6] -19.7%

O=C(N[C@H](CO)[C@H](O)c1ccc([N+](=O)[O-])cc1)C(Cl)Cl
inactive: [1] 25.2% | [2] -4.05% | [3] 28.9% | [4] 9.55% | [5] 35.6% | [6] 10.7%

Cc1nc2c(N3CCOCC3)ncnc2o1
inactive: [1] 5.15% | [2] -1.05% | [3] -5.5% | [4] -27.4% | [5] -15.3% | [6] 7.75%

O=C(COc1ccc(Cl)cc1C(=O)O)NCc1cccc2ccccc12
inactive: [1] -0.2% | [2] 36% | [3] 41.8% | [4] 0.9% | [5] 46% | [6] 31.6%

CCN(CC)CCNCc1c[nH]c(=S)[nH]c1=O
inactive: [1] -7.25% | [2] -1% | [3] -19.4% | [4] -1.05% | [5] 1.35% | [6] -9.45%

CCOP(=O)(OCC)OCCCCn1cnc2c1c(=O)n(C)c(=O)n2C
inactive: [1] -32% | [2] -9.4% | [3] -15.7% | [4] -38% | [5] -2.65% | [6] -3.1%

Cc1cccc(C)c1Nc1ncnc2c1cnn2C
inactive: [1] -11.6% | [2] -12.5% | [3] -1.2% | [4] -6.55% | [5] 9.95% | [6] -13.9%

Cc1cc(C)c(N)c(C)n1
inactive: [1] -14.8% | [2] -9.6% | [3] -22.1% | [4] -1.25% | [5] 1.1% | [6] 11.9%

O=S(=O)(O)CCCO
inactive: [1] 0.4% | [2] -44.3% | [3] -14.7% | [4] -1.05% | [5] -0.45% | [6] -2.4%

NC(=O)c1nnc2cc(F)c(F)cc2c1N
inactive: [1] -15.8% | [2] -20.8% | [3] -9.65% | [4] 3.8% | [5] 9.5% | [6] -16.6%

Cn1nc(C(=O)NN)c(=O)[nH]c1=O
inactive: [1] 10.9% | [2] -6.75% | [3] 0.8% | [4] -20.6% | [5] 6.6% | [6] 16.9%

CCCCCCCCCCCCCCCCCCS
inactive: [1] -1.15% | [2] -25.3% | [3] -7.85% | [4] -14.7% | [5] 8.3% | [6] -5.7%
